# Results from PubChem BioAssay (NCI).
# The panel holds about 83,000 compounds, 20% with a hit somewhere; the sample as a whole holds those more often.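 Step 1: grow cells in 96-well plates. Step 2: add test compound at a single concentration. Step 3: incubate 48 h. Step 4: record percent growth.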 Calls of active or inactive are those of the source. How the source made its calls: active means growth percent below 10; inactive means the rest.
# Test system: BT-549 breast
# Assay: NCI-60 one-dose screen, 48 h (100 = growth as untreated, 0 = no growth, -100 = all killed)
# Conditions: 10 µM
row,Compound,growth
1,O=C(/C=C/c1ccco1)c1nc2ccccc2n1Cc1ccc(Br)cc1,6.02% (active)
2,O=C(/C=C/c1ccco1)c1nc2ccccc2n1Cc1ccc(F)cc1,59.7% (inactive)
3,COc1cc2cc(C(=O)N3C[C@@H](CCl)c4c3cc(OC(=O)N3CCN(C)[C@@H]5CSSC[C@@H]53)c3ccccc43)[nH]c2c(OC)c1OC,-82.6% (active)
4,C#CC[Se]C(=O)c1ccc2n[se]nc2c1,52.1% (inactive)
5,O=C(/C=C/c1ccc(Cl)cc1Cl)c1nc2ccccc2n1Cc1ccc(F)cc1,24.4% (inactive)
6,O=C(/C=C/c1ccc(Cl)cc1)c1nc2ccccc2n1Cc1ccc(Br)cc1,37.2% (inactive)
7,CCOP(=O)(OCC)C(NC(C)=O)C(=O)SCCN (centres undefined),111% (inactive)
8,COc1cc2cc(C(=O)N3C[C@@H](CCl)c4c3cc(OC(=O)N3CCN(C)[C@@H]5CSSC[C@H]53)c3ccccc43)[nH]c2c(OC)c1OC,-96.4% (active)
9,COc1ccc2cc([C@H](C)C(=O)[Se]CCC#N)ccc2c1,-8.75% (active)
10,CC12OOC(C)(OO1)C2CCC(=O)OCCNc1ccnc2cc(Cl)ccc12 (centres undefined),93.1% (inactive)
11,CC(C)N=C([Se])NC(=O)c1cccs1,43.7% (inactive)
12,Cc1ccc2[nH]c(=S)n(-c3ccc(F)cc3)c(=O)c2c1,93.7% (inactive)
13,CCOC(=O)C1=C(Nc2ccccc2)C(=O)OC12C(=O)Nc1ccccc12 (centres undefined),103% (inactive)
14,CC12CCC3(CCC(=O)NCCCNc4ccnc5cc(Cl)ccc45)[C@@](C)(OO[C@]3(C)O1)O2,-7.38% (active)
15,CC[C@]12C=CCN3CC[C@@]4(c5ccc(OC)cc5N(C)[C@H]4[C@@](O)(C(=O)OC)[C@@H]1OC(=O)CCCC[P+](C1CCCCC1)(C1CCCCC1)C1CCCCC1)[C@@H]32,-97.4% (active)
16,CC(=O)Oc1ccccc1C(=O)[Se]C(=NC(C)C)NC(C)C,-94.7% (active)
17,COCCOCCOCCOc1ccc(-n2cc(CCCN(CCNc3ccnc4cc(Cl)ccc34)C(=O)CCC(=O)O[C@@H]3O[C@@H]4OC5(C)CC[C@H]6[C@H](C)CC[C@@H]([C@H]3C)[C@@]46OO5)nn2)cc1,4.88% (active)
18,C[C@H]1[C@@H](CC(=O)N[C@@H](Cc2coc3ccccc23)B(O)O)O[C@@H]2OC3(C)CC[C@H]4[C@H](C)CC[C@@H]1[C@@]24OO3,-92% (active)
19,COP(=O)(CC(F)(F)C(F)(F)F)OC,37.3% (inactive)
20,CC12OOC(C)(OO1)C2CCC(=O)NCCNc1ccnc2cc(Cl)ccc12 (centres undefined),106% (inactive)

row,Compound,growth
1,CC[C@]12C=CCN3CC[C@@]4(c5ccc(OC)cc5N(C)[C@H]4[C@@](O)(C(=O)OC)[C@@H]1OC(=O)CCC[P+](c1ccc(C)cc1)(c1ccc(C)cc1)c1ccc(C)cc1)[C@@H]32,-96.9% (active)
2,CC(C)N=C([Se])NC(=O)c1ccccc1,40.6% (inactive)
3,CC[C@]12C=CCN3CC[C@@]4(c5ccc(OC)cc5N(C)[C@H]4[C@@](O)(C(=O)OC)[C@@H]1OC(=O)CCC[P+](C1CCCCC1)(C1CCCCC1)C1CCCCC1)[C@@H]32,-97.4% (active)
4,CC1=C(COCCOC(=O)c2ccc(S(=O)(=O)F)cc2)C2=C(C)C3(CC3)[C@@](C)(O)C(=O)C2=C1,-83% (active)
5,CC[C@]12C=CCN3CC[C@@]4(c5ccc(OC)cc5N(C)[C@H]4[C@@](O)(C(=O)OC)[C@@H]1OC(=O)CCCC[P+](c1ccc(OC)cc1)(c1ccc(OC)cc1)c1ccc(OC)cc1)[C@@H]32,-96.7% (active)
6,CC1=C(CCC=NNC(N)=O)C2=C(C)C3(CC3)[C@@](C)(O)C(=O)C2=C1,-33.7% (active)
7,CC[C@@]12CC(C(=O)OC)=C3Nc4cc5c(cc4[C@@]34CCN(C[C@H]3O[C@H]31)[C@@H]24)[C@@H]1[C@H](O5)[C@@H](O)[C@@]2(CC)CC(C(=O)OC)=C3Nc4cc(OC)ccc4[C@@]34CCN1[C@@H]24,-16.9% (active)
8,CCOP(=O)(CC(F)(F)C(F)(F)F)OCC,49% (inactive)
9,CC1=C2C(=C[C@@](C)(COP(=O)(Oc3ccccc3)Oc3ccccc3)[C@@H]2O)C(=O)[C@@](C)(O)C12CC2,-2.47% (active)
10,CC(=O)Oc1ccccc1C(=O)NC([Se])=NC1CCCCC1,33.8% (inactive)
11,C[C@H]1[C@H](OC(=O)CCC(=O)N(CCCc2cn(-c3ccc(CN4CCOCC4)cc3)nn2)CCNc2ccnc3cc(Cl)ccc23)O[C@@H]2OC3(C)CC[C@H]4[C@H](C)CC[C@@H]1[C@@]24OO3,5.43% (active)
12,O=C(/C=C/c1ccc(Cl)cc1)c1nc2ccccc2n1Cc1ccc(F)cc1,2.95% (active)
13,CC1=C(CCC=O)C2=C(C)C3(CC3)[C@@](C)(O)C(=O)C2=C1,-23% (active)
14,O=C(NC([Se])=NC1CCCCC1)c1ccc2c(c1)OCO2,96.7% (inactive)
15,C[C@H]1[C@H](OC(=O)CCC(=O)N(CCCc2cn(-c3ccc(C#N)cc3)nn2)CCNc2ccnc3cc(Cl)ccc23)O[C@@H]2OC3(C)CC[C@H]4[C@H](C)CC[C@@H]1[C@@]24OO3,24.2% (inactive)
16,C[C@H]1[C@@H](Oc2ccc(-c3cn(-c4ccnc5cc(Cl)ccc45)nn3)cc2)O[C@@H]2OC3(C)CC[C@H]4[C@H](C)CC[C@@H]1[C@@]24OO3,24.9% (inactive)
17,COc1ccc(/C=C/C(=O)c2nc3ccccc3n2Cc2ccc(Br)cc2)cc1,70.3% (inactive)
18,COC(=O)CCn1c(-c2ccc(-n3cc(-c4ccc(O[C@H]5O[C@@H]6OC7(C)CC[C@H]8[C@H](C)CC[C@@H]([C@H]5C)[C@@]68OO7)cc4)nn3)cc2)nc2ccccc21,-7.77% (active)
19,C[C@H]1[C@H](OC(=O)CCC(=O)N(CCCc2cn(-c3ccc([N+](=O)[O-])cc3)nn2)CCNc2ccnc3cc(Cl)ccc23)O[C@@H]2OC3(C)CC[C@H]4[C@H](C)CC[C@@H]1[C@@]24OO3,43% (inactive)
